We go through 40 compounds from PubChem BioAssay (NCI).

Where “and” joins values, the source holds several entries; their conditions need not be identical. Identical values can stand only once. Compounds without any hit were thinned out: in the full panel of roughly 83,000, 20% have a hit.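 Step 1: grow cells in 96-well plates. Step 2: add test compound at a single concentration. Step 3: incubate 48 h. Step 4: record percent growth.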 Calls of active or inactive are those of the source. The calls were made as follows: active = growth percent below 10; inactive = the rest.

The subject of this experiment is MDA-MB-468 breast. The experiment can be described thus: NCI-60 one-dose screen, 48 h (100 = growth as untreated, 0 = no growth, -100 = all killed). The note with it: 10 µM unless noted.
Consider `CCCCCCC(C)N(CC(C)(C)O)C(=O)c1ccc([N+](=O)[O-])cc1` (stereo not given), for which the growth was 96.1% (inactive).

As for `O=S(=O)(c1ccccc1)n1cc2c(c1-c1ccccc1)CCc1sc(Nc3ccccc3)nc1-2`, the growth is 73.3% (inactive). For the compound `COc1cc(Nc2cc(C)nc(N3CCN(c4ccnc5cc(Cl)ccc45)CC3)n2)cc(OC)c1`, the growth was 11.2% (inactive). With `COc1ccc2cc(Cn3cc[n+](Cc4ccc5ccccc5c4)c3)ccc2c1`, the growth was -22.9% (active). As to `CCOC(=O)C(=O)CC(=O)N1C(=S)NC(=O)C1CC(C)C` (stereo not given), the growth is 85.1% (inactive). For `COc1ccc(C(O)c2cc3c(N)c(C(=O)Nc4cccc(Cl)c4)sc3nc2C)cc1` (stereo not given), the growth was 22.4% (inactive).

As to `CC(=O)Nc1nc(C)c(C(=O)NN)s1`, the growth was 87.8% (inactive). The figure for `NCCCc1nnc(CCC(=O)c2nc3ccccc3[nH]2)o1` is 107% (inactive); for `CC1CCNC(C)C1` (stereo not given) it is 99.2% (inactive). Regarding `Cc1ccccc1C(c1ccccc1)c1ccccc1C`, the growth is 50.3% (inactive). In the case of `NS(=O)(=O)c1ccc(Cn2c(SCC(=O)N/N=C/c3ccccc3O)nc3ccccc3c2=O)cc1`, the growth is 52% (inactive). Consider `N#CC1=C(N)Oc2c(c(N)nn2-c2ccccc2)C1c1ccc(Cl)cc1` (stereo not given), for which the growth was 117% (inactive). Under `O=C(OCc1ccc2c(Cl)cc(Cl)c(O)c2n1)N1CCN(C(=O)c2cc3cc(F)ccc3[nH]2)CC1` stands -5.15% (active); under `N#Cc1c(-c2ccccc2)cc(-c2ccccc2)n(CC(=O)O)c1=O`, 37.8% (inactive).

As for `Cc1cc(=O)oc2cc(Oc3nc(-c4cccs4)cn4c(-c5cccs5)cnc34)ccc12`, the growth was 54.7% (inactive). In the case of `O=C(O)C(C(=O)O)c1cccc2ccccc12`, the growth is 101% (inactive). As to `COc1ccc(/C(C)=C(\c2ccc(Cl)cc2)c2ccc(OCCCN(C)C)cc2)cc1`, the growth was 82.7% (inactive).

With `CCOc1ccc(Nc2c3ccccc3nc3ccccc23)cc1`, the growth is 102% (inactive) and -9.77% (active). In the case of `COc1ccc2c(c1)C/C(=C\c1cc(-c3ccc4c(c3)OCO4)n[nH]1)C2=O`, the growth is 37.8% (inactive). With `NC(N)=NS(=O)(=O)c1ccc(N=Nc2c(N)nn(-c3ccc([N+](=O)[O-])cc3[N+](=O)[O-])c2N)cc1`, the growth was 106% (inactive). In the case of `Cc1cccc(NC2=C(Cl)C(=O)c3nc(C)ccc3C2=O)c1`, the growth is -81.1% (active).

In the case of `FC(F)(F)c1[nH]ncc1-c1nc2ccc3n[nH]c(C#Cc4cccnc4)c3c2c2c1CCCC2`, the growth is 73.9% (inactive).

Regarding `CC1(C)NC2=C(C(Nc3cccnc3)N1)C(c1ccc([N+](=O)[O-])cc1)C(C(=O)c1ccc(N=[N+]=[N-])cc1)O2` (stereo not given), the growth is 115% (inactive). Take `c1ccc(OCC[P+](c2ccccc2)(c2ccccc2)c2ccccc2)cc1`: the growth was -18.1% (active).

For `CN1CCN(c2ccc(Nc3ncc(C(N)=O)c(NCCCNC(=O)C4CCC4)n3)cc2)CC1`, the growth is 6.58% (active). Under `CCNC(=O)C#Cc1ccc2c(C(=Nc3ccc(CN(C)C)cc3)c3ccccc3)c(O)[nH]c2c1` stands 17.2% (inactive); under `Cc1nc2sc(C(=O)Nc3cccc4ncccc34)c(N)c2cc1C(C)O` (stereo not given), 44.9% (inactive).

For `COc1ccc(/C=N/Nc2cc(=O)[nH]c3ccc(Cl)cc23)cc1`, the growth is 78% (inactive). Regarding `OCCN1CCN(CC/C=C2\c3ccccc3Sc3ccc(Cl)cc32)CC1`, the growth is -97.1% (active). `COc1ccc(C2NC(=O)Nc3ccccc32)c(OC)c1` (stereo not given): the growth was 103% (inactive). Turning to `Cc1cn(C)cn1`, the growth was 112% (inactive). Under `Cc1cccc2c1NC(=O)C2(c1ccc(O)cc1)c1ccc(O)cc1` stands -11% (active); under `COc1cc(Cl)cc(-c2nn(-c3cccc(NC(=O)Nc4cc(C(F)(F)F)cc(C(F)(F)F)c4)c3)cc2-c2ccncc2)c1`, -2.95% (active). The figure for `O=C(O)c1ccc2c(c1)C(=O)c1ccccc1C2=O` is -2.97% (active); for `CS(=O)(=O)Nc1cc(-c2ccc3ncnc(Nc4cccc(Cl)c4F)c3c2)cnc1Cl` it is -18.4% (active). As for `COc1ccc(C2=CN3CC=CC3CC2=O)cc1` (stereo not given), the growth was 95.3% (inactive). The figure for `COc1cc(C2C3=C(COC3=O)N(CCO)c3cc4c(cc32)OCO4)cc(OC)c1O` (stereo not given) is -35.5% (active); for `O=C(Nc1cccc(N=Cc2c(O)ccc3ccccc23)c1)c1ccccc1` it is 98.9% (inactive).

As for `NC(N)=Nc1ccc(Oc2cccc(Oc3ccc(Cl)c(C(F)(F)F)c3)c2)cn1`, the growth was -79.3% (active). As for `CC(=O)C1=C(C)NC(SCc2nnc(-c3ccc(C)cc3)o2)=NC1c1ccc(F)cc1` (stereo not given), the growth is 93.4% (inactive).
